Experimental findings from the supplement of paper PMC7695840 are described below.

Molecules are shown by their SMILES. Where a name gives a salt, the structure may show the parent alone.

The experiment concerns Staphylococcus aureus MW2 (mecA+). Briefly: normalized DsRed fluorescence (growth of mecA+ strain) (fraction of control range); higher = more growth of mecA+ strain. To be noted: compound concentration: 150 uM; cefoxitin: subinhibitory; fluorescent label: DsRed. The method in brief:
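Fluorescence from DsRed (540/590) and GFP (485/520) was recorded after 20 h of static growth at 37 °C and 90% humidity. The wells held a 1:1 mix of pre-induced S. aureus MW2 cells, gene-bearing with DsRed and gene-deleted with GFP, in LB with a daily-set subinhibitory antibiotic dose, dispensed at 5 µL/well onto 150 μM compound (1.5% DMSO) in 1536-well plates, single replicate. Each channel was scaled per plate between single-strain control medians, excluding plates with high untreated ratios and rows with DsRed/GFP >10.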
Regarding `NCCNCCNCCN`, the “normalized DsRed fluorescence” value was found to be 0.66.

As to `CN(C)CCC=C1c2ccccc2C=Cc2ccccc21`, the “normalized DsRed fluorescence” value is 1.21.

`CC#C[C@]1(O)CC[C@H]2[C@@H]3CCC4=CC(=O)CCC4=C3[C@@H](c3ccc(N(C)C)cc3)C[C@@]21C`: the “normalized DsRed fluorescence” value was found to be 0.695.

As for `Clc1ccc(COC(Cn2ccnc2)c2ccc(Cl)cc2Cl)cc1` (stereo unspecified) [Econazole nitrate (Spectazole)], the “normalized DsRed fluorescence” value worked out at 0.01.

Regarding `CC(C)(C)NC[C@H](O)COc1nsnc1N1CCOCC1`, the “normalized DsRed fluorescence” value amounted to 0.811.

With `COc1cc2nc(N3CCN(C(=O)C4CCCO4)CC3)nc(N)c2cc1OC` (stereo unspecified) [Terazosin HCl (Hytrin)], the “normalized DsRed fluorescence” value was found to be 0.745.

On to `CC1(C)[C@@H](OC(=O)CCC(=O)O)CC[C@]2(C)[C@H]3C(=O)C=C4[C@@H]5C[C@@](C)(C(=O)O)CC[C@]5(C)CC[C@@]4(C)[C@]3(C)CC[C@@H]12`, for which the “normalized DsRed fluorescence” value stood at 0.249.

In the case of `COC(=O)C1=C(C)NC(C)=C(C(=O)OCCN2CCN(C(c3ccccc3)c3ccccc3)CC2)C1c1cccc([N+](=O)[O-])c1` (stereo unspecified), the “normalized DsRed fluorescence” value was 0.944.

Consider `CC1=NN(c2ccc(C)c(C)c2)C(=O)/C1=N\Nc1cccc(-c2cccc(C(=O)O)c2)c1O`, for which the “normalized DsRed fluorescence” value came to 0.021.

For `Cc1cc(C(C)(C)C)c(O)c(C)c1CC1=NCCN1` [Oxymetazoline hydrochloride], the “normalized DsRed fluorescence” value came out at 1.28.

In the case of `O=C1c2ccccc2C(=O)C1c1ccccc1` [Phenindione (Rectadione)], the “normalized DsRed fluorescence” value was 0.634.

For `Cc1ncc([N+](=O)[O-])n1CC(C)O` (stereo unspecified) [Secnidazole (Flagentyl)], the “normalized DsRed fluorescence” value was found to be 0.482.

As for `CNC1(C)C2CCC(C2)C1(C)C` (stereo unspecified), the “normalized DsRed fluorescence” value stood at 0.669.

Take `Nc1c(Br)cc(Br)cc1CN[C@H]1CC[C@H](O)CC1` [Ambroxol HCl]: the “normalized DsRed fluorescence” value was found to be 0.849.

Turning to `CN1CCC(=C2c3ccccc3CCc3cccnc32)CC1`, the “normalized DsRed fluorescence” value worked out at 0.798.

In the case of `C[C@@H]1C[C@H]2[C@@H]3CCC4=CC(=O)C=C[C@]4(C)[C@@]3(F)[C@@H](O)C[C@]2(C)[C@@]1(O)C(=O)CO`, the “normalized DsRed fluorescence” value came to 0.687.
